Data on 40 sequences can be found in the OligoGym collection.
Also: reference of the scale not given here.

The target in one assay is C6orf203. The assay is described as follows: pooled miR-30 sensor sort-seq; sequence = guide strand. The following applies: shRNA.
TATTTTAATAAAAATGTCCTAT came in with a sensor-assay potency score (higher = more potent) of -0.604.
For the sequence TTTGTAGAAAGCATCTTCCACT, the sensor-assay potency score (higher = more potent) is -0.297.
In the case of TAGTAGATTTTGTAGACCTTAT, the sensor-assay potency score (higher = more potent) is -0.878.
The sequence TAGTTTTTGACTACAGTAGGAT came in with a sensor-assay potency score (higher = more potent) of -0.319.
Still for that read-out and setting: the figure for TTACTTTTGAGTCTTACGGAAA is -1.38.

The next assay deals with C6orf223. Described as above. The settings on record: shRNA.
For AAGTCTTGCCACTTCTTCTGGA, the sensor-assay potency score (higher = more potent) is -0.0269.
On to TTGAGGACAGCTGAAGTCTTGC, for which the sensor-assay potency score (higher = more potent) was -0.761.
In turn, TTCTTCTGGATGCTCTGACCAT yielded a sensor-assay potency score (higher = more potent) of -0.868.
In turn, TTTCTTCTCGCGCTCGGGGTGT gave a sensor-assay potency score (higher = more potent) of -0.841.
On the same count and under the same terms, then TAATTTCTTCTCGCGCTCGGGG, with -0.685; and AATTAGAGCGCATTAGCCGTGC, with -0.806; and TAATTAGAGCGCATTAGCCGTG, with -0.678.
On to TCTTCTGGATGCTCTGACCATC, for which the sensor-assay potency score (higher = more potent) is -1.03.
Same read-out and setting: then TTGGCTGAGTCAGACTCTCGGA, with -0.102; and TAGAGGAGAGCTCTGAGCCTGG, with -0.55.
On the same count and under the same terms, then TTTGAGGACAGCTGAAGTCTTG, with -0.66; and AAACACTCTGTCTTCCTGCTTT, with 0.482.

The next assay has as its target C6orf48. The description is as above. The settings on record: shRNA.
In turn, TGACAGCTGCTCACACAGGATA registered a sensor-assay potency score (higher = more potent) of -1.51.
TCAAGTTGCAGGAATCACTGTC gave a sensor-assay potency score (higher = more potent) of 0.907.
The same measure, in the same setting: then TTAGGATATGCCCAGCACCAGG, with -1.71; and ATAGCAAGGAAGGAGAACAGGC, with -1.07.
Turning to TAAGTTCTTAGGATATGCCCAG, the sensor-assay potency score (higher = more potent) was -0.415.
In the case of TGTCAGCAAATTCCATAGCAAG, the sensor-assay potency score (higher = more potent) is -1.37.
Take TCACACAGGATAATACAGGAAA: the sensor-assay potency score (higher = more potent) was -0.815.
On the same count and under the same terms, then AGTTGCAGGAATCACTGTCTAA, with -1.7; and AAGTTCTTAGGATATGCCCAGC, with -0.846; and TTCCATAGCAAGGAAGGAGAAC, with -0.82.
Turning to ATATTGTGTCAGCAAATTCCAT, the sensor-assay potency score (higher = more potent) was -1.29.
TATTGTGTCAGCAAATTCCATA: the sensor-assay potency score (higher = more potent) was -0.54.

Another assay addresses C6orf58. Described as above. The settings on record: shRNA.
With TTACTGATTGTCAAGTTCGAGT, the sensor-assay potency score (higher = more potent) was -0.967.
With TTCTGTACAAAGATAACCTATA, the sensor-assay potency score (higher = more potent) is -1.09.
In turn, TTTATCCACATTGTCAAGCATA gave a sensor-assay potency score (higher = more potent) of -1.01.
TAGAATAATAATCATATCTGTC displayed a sensor-assay potency score (higher = more potent) of -0.538.
Same read-out and setting: the figure for TTACACCAGAATCAACCGCAGC is -1.25; for TATTCTGTTCATTATCTGGTGC it is -0.148.
The same measure, in the same setting: the figure for TAGATTTATCCACATTGTCAAG is -1.66; for TTGGATCAGCTAATCTGCCTGT it is 0.319; for TATGATTTTATACATCCCCATT it is -1.55.
As to TTTCTGTACAAAGATAACCTAT, the sensor-assay potency score (higher = more potent) was -0.334.
As for TTATATGATCTAATCAAGGTTG, the sensor-assay potency score (higher = more potent) was -0.152.
